Screening results (PubChem)
An excerpt weighted towards active compounds, which were near 3.2% of everything screened.
SMARCA2 act: SMARCA2 (BRM) function activators, primary screen, cell-based, luminescence, high throughput. MG213 cells, MMTV-luciferase reporter, dexamethasone, overnight. activation, % at 9.1 µM. actives 1% (n = 370,000); in the data active = activation above about 7.8%
DYRK1A inh: rat Dyrk1A kinase inhibitors, primary screen, biochemical, single point, plate reader. actives 0.43% (n = 310,000). inhibition, % at 12.5 µM. ADP-Glo luminescence, NFATc1 peptide; in the data active = inhibition above about 50%
Rtt109 HAT inh: inhibitors of C. albicans Rtt109/Vps75 HAT, primary screen, biochemical, ThioGlo CoA-SH fluorescence, plate reader; Histone acetyltransferase RTT109 (Candida albicans (strain SC5314 / ATCC MYA-2876)), …; AID 540336, 2011; purified Rtt109/Vps75, 4 h; inhibition, % at 34.9 µM; actives 0.16% (n = 330,000);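 active = inhibition of at least 50% in every replicate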
Target sequence (Q5AAJ8 whole entry, looked up): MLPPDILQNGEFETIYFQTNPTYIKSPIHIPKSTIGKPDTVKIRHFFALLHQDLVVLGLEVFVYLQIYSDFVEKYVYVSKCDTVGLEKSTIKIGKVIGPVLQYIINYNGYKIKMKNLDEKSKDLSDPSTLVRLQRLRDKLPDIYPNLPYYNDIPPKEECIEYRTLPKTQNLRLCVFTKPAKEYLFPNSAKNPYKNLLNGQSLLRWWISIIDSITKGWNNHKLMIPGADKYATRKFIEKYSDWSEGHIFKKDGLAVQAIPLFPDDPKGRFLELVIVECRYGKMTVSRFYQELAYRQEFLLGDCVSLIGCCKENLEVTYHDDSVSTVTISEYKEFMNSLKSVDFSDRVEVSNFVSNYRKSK
CDK5 p35 inh: inhibitors of human CDK5/p35 kinase, primary screen, biochemical, single concentration; Cyclin-dependent kinase 5 (Homo sapiens) + Cyclin-dependent kinase 5 activator 1 (Homo …; Recombinant CDK5/p35, ADP-Glo luminescence, 60 min; inhibition, % at 10 µM; actives 0.01% (n = 330,000); AID 488839, 2010;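 active = highest replicate inhibition of at least 50% and at least 75% of replicates reaching 50%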
esBAF inh: Bmi1 luciferase reporter increase in mESCs, primary screen, esBAF inhibitor project, mouse ES cells, Bmi1 luciferase knock-in, single point; 24 h; 100% = twice the neutral-well signal; reporter increase, % at 12.5 µM; AID 602393, 2012; actives 2% (n = 350,000); in the data active = activation above about 40%;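 note: a rise in the Bmi1 reporter signal indicates esBAF inhibition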
dFosB act: activators of delta FosB homodimer, primary screen, biochemical, fluorescence polarization, TAMRA-CDK5 oligo, single point | Protein FosB (Mus musculus), P13346 | purified delta FosB; percent of positive-control signal above neutral wells | activation, % at 25 µM | actives 0.99% (n = 340,000) | AID 493131, 2011;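 active = mean activation above about 17%, with every replicate also reaching it, limit read from the data, passing the limit was not always enough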
Target sequence (P13346 whole entry, looked up): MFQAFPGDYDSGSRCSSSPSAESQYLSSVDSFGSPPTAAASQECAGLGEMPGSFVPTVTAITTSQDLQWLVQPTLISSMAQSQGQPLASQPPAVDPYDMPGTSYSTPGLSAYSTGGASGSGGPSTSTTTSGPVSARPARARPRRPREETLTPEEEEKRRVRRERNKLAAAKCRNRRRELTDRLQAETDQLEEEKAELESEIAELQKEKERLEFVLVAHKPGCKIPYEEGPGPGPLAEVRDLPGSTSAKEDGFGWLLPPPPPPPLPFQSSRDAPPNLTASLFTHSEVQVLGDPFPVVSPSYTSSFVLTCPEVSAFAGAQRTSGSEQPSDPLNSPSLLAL
Each line names hits and unclear results; the compound was inactive in the other large screens; ! = not confirmed by another sample.

CCCCN(C=O)c1c(CC)nc2c(OCC(=O)C(C)(C)C)cccn12	none (no result: DYRK1A inh, Rtt109 HAT inh, CDK5 p35 inh, dFosB act)
COc1ccc(NC(=O)Nc2ccc3c(c2)C(=O)N([C@@H](C)CO)C[C@@H](C)[C@H](CN(C)C(=O)C2CCCCC2)OCCCC[C@@H](C)O3)cc1	none (no result: SMARCA2 act, DYRK1A inh, Rtt109 HAT inh, CDK5 p35 inh, dFosB act)
C[C@@H]1CCCCO[C@H](CN(C)CC2CCCCC2)[C@H](C)CN([C@H](C)CO)C(=O)c2cc(NC(=O)CCC(F)(F)F)ccc2O1	none (no result: SMARCA2 act, DYRK1A inh, Rtt109 HAT inh, CDK5 p35 inh, dFosB act)
COc1ccc(NC(=O)c2oc3ccccc3c2NC(=O)c2ccco2)c(OC)c1	none
COc1ccc2nc3sc(C(=O)NCCCN4CCc5ccccc5C4)cc3cc2c1	esBAF inh 73.2
CN(C)c1ccc(NC(=O)CN2CCc3ccccc3C2)cc1	esBAF inh 43.8
c1ccc(-c2csc(N3CCOCC3)n2)cc1	esBAF inh 59.9
Cc1ccc(C2CCN(C(=O)Nc3ccccc3)C2)cc1 (stereo unspecified)	esBAF inh 53
Cc1ccccc1-c1cnc2c(c1)C(=O)N([C@@H](C)CO)C[C@@H](C)[C@@H](CN(C)C(=O)c1ccc(F)cc1)O2	none (no result: SMARCA2 act, DYRK1A inh, Rtt109 HAT inh, CDK5 p35 inh, dFosB act)
COc1ccc(NC(=O)c2c(Cl)n(C)c3ccccc23)cc1	esBAF inh 58.6
O=C(Nc1ccc(Cl)cc1)c1ccc2snnc2c1	esBAF inh 57
O=C(Nc1nnc(CSCc2ccc(F)cc2)s1)c1cccc([N+](=O)[O-])c1	DYRK1A inh 52.6 (no result: esBAF inh)
C[C@H](CO)N1C[C@H](C)[C@@H](CN(C)Cc2ccc3c(c2)OCO3)OCCCC[C@H](C)Oc2ccc(NC(=O)Nc3cccc4ccccc34)cc2C1=O	none (no result: SMARCA2 act, DYRK1A inh, Rtt109 HAT inh, CDK5 p35 inh, dFosB act)
O=[N+]([O-])c1ccc(N=NNc2ccccc2)cc1	none (no result: SMARCA2 act, esBAF inh)
COCC(=O)N(C)C[C@@H]1Oc2ncc(-c3ccc(C#N)cc3)cc2C(=O)N([C@H](C)CO)C[C@H]1C	none (no result: SMARCA2 act, DYRK1A inh, Rtt109 HAT inh, CDK5 p35 inh, dFosB act)
COc1ccc(OC)c(N=CC2=C(O)CC(C)(C)CC2=O)c1	none
O=C(COC(=O)C1CC2CCCC(C1)C2=O)Nc1nc(-c2ccc(F)c(F)c2)cs1 (stereo unspecified)	esBAF inh 70
COc1ccccc1CNC(=O)COc1ccccc1C(=O)c1cnn(-c2ccccc2)c1	esBAF inh 75 (no result: DYRK1A inh)
C=CCNC(=O)c1ccc2c3n(nc2c1)-c1ccccc1CO3	none
O=C(Cc1cccnc1)N[C@H]1CC[C@H](CCn2cc(Cc3ccccc3)nn2)O[C@H]1CO	none (no result: SMARCA2 act, DYRK1A inh, Rtt109 HAT inh, CDK5 p35 inh, dFosB act)
Cc1ccc(N2CC(C(=O)NC3CC3)CC2=O)cc1Cl (stereo unspecified)	none
CCC(=O)NC(=S)Nc1cccc(NC(=O)c2ccc(Cl)cc2Cl)c1	none
C=CCn1c(-c2ccc(Cl)cc2)c[nH]c1=S	none
O=C(N[C@H]1CC[C@H](CC(=O)N2CCOCC2)O[C@H]1CO)c1ccc2c(c1)OCO2	none (no result: SMARCA2 act, DYRK1A inh, Rtt109 HAT inh, CDK5 p35 inh, dFosB act)
CCCCCCCCCCCCCCCC[n+]1cccc(C(=O)N(CC)CC)c1	Rtt109 HAT inh 74!
COc1ccc(C(=O)O/N=C(\N)c2ccccc2)cc1OC	esBAF inh inconclusive
CCS(=O)(=O)Nc1ccc2c(c1)C(=O)N(C)C[C@@H](OC)[C@@H](C)CN(C)[C@@H](C)CO2	none (no result: SMARCA2 act, DYRK1A inh, Rtt109 HAT inh, CDK5 p35 inh, dFosB act)
CCCOC(=S)N/C(=N\S(=O)(=O)c1ccccc1)c1ccccc1	SMARCA2 act 7.9
O=C(NCC1CC1)[C@H]1[C@H](CO)[C@H]2Cn3c(ccc(-c4ccccc4F)c3=O)[C@@H]1N2Cc1cccnc1	none (no result: SMARCA2 act, DYRK1A inh, Rtt109 HAT inh, CDK5 p35 inh, dFosB act)
CN1/C(=C\C(=O)c2cccc([N+](=O)[O-])c2)Sc2ccccc21	esBAF inh 74.7
Cc1ccccc1Cn1ccc(-c2ccc3c(c2)OCO3)n1	esBAF inh 60.4
CC1(C)CSC(=NCCc2ccccc2)N1	esBAF inh 44.6
CNC(=O)C[C@H]1CC[C@H]2[C@H](COc3ccc(NC(=O)c4ccc(F)cc4)cc3C(=O)N2C)O1	none (no result: SMARCA2 act, DYRK1A inh, Rtt109 HAT inh, CDK5 p35 inh, dFosB act)
COc1ccc(CNC(=O)Nc2ccccc2)cc1	none
O=C(Nc1ccc(C(F)(F)F)cc1)c1ccc2ncsc2c1	esBAF inh 58.5
CCOC(=O)c1csc(NC(=O)c2cccs2)n1	esBAF inh 52.6
Cc1c(C(=O)Nc2ccc(Nc3ccccc3)cc2)cccc1[N+](=O)[O-]	none
CN(Cc1cnn(C)c1)C(=O)c1cc(COc2c(F)cccc2F)on1	esBAF inh 47
CCOc1ccccc1N1CCN(C(=S)NCc2ccccc2)CC1	none
O=C(Nc1ccc(N2CCCC2)c(Cl)c1)c1cccnc1	esBAF inh 48.7
C/C(=N\NC(=O)c1nnn(-c2nonc2N)c1-c1ccccc1)c1ccccc1O	dFosB act 33.3
COc1ccc(NC(=O)N(C)C[C@H]2OCCCC[C@H](C)Oc3ccc(N(C)C)cc3C(=O)N([C@@H](C)CO)C[C@@H]2C)cc1	none (no result: SMARCA2 act, DYRK1A inh, Rtt109 HAT inh, CDK5 p35 inh, dFosB act)
Cc1ccc(OCc2cc(C(=O)N(CCO)Cc3cccs3)no2)cc1C	esBAF inh 84
CCOc1ccc(NC(=O)Cc2ccccc2)cc1	esBAF inh 66.5
Cc1ccc2c(C)c(C(=O)NCc3ccc(S(N)(=O)=O)cc3)oc2c1C	none (no result: esBAF inh)
O=C(Nc1ccccc1)OCc1cc(-c2ccccc2Cl)on1	esBAF inh 49.7
COc1cccc(S(=O)(=O)Nc2ccc3c(c2)OC[C@@H](C)N(Cc2cc(F)ccc2F)C[C@@H](C)[C@H](OC)CN(C)C3=O)c1	none (no result: SMARCA2 act, DYRK1A inh, Rtt109 HAT inh, CDK5 p35 inh, dFosB act)
Cc1ccc(O)c(C(=O)c2cnn(-c3ccccc3)c2)c1	esBAF inh 50
Cc1ccc(SC[C@H](c2ccccc2)N2CCN(C)CCC2=O)cc1	esBAF inh 51
O=C(Nc1ccc2ccccc2c1)c1ccccc1[N+](=O)[O-]	esBAF inh 51
Cc1ccc(Nc2nc3c(c(=O)[nH]2)CCCC3)cc1	esBAF inh 70 (no result: Rtt109 HAT inh)
COCCNC(=O)C[C@H]1CC[C@@H]2[C@H](COC[C@@H](O)CN2C(=O)Nc2ccccc2OC)O1	none (no result: SMARCA2 act, DYRK1A inh, Rtt109 HAT inh, CDK5 p35 inh, dFosB act)
CCCCCCCC[n+]1cccc(C(=O)N(CC)CC)c1	none (no result: Rtt109 HAT inh, esBAF inh)
COc1ccc(CC(=O)Nc2cccc(-c3nnc(-c4ccco4)o3)c2)cc1	dFosB act 67 (no result: esBAF inh)
O=C(Nc1ccccc1Cl)c1cc(C2CCCCN2S(=O)(=O)c2ccccc2)on1 (stereo unspecified)	none (no result: DYRK1A inh, Rtt109 HAT inh, CDK5 p35 inh, dFosB act)
COC(=O)c1ccc(NC(=O)Nc2ccc(F)cc2)cc1	esBAF inh 59.6
Cc1ccc(-c2cc(C(=O)N3CCN(c4ccccc4O)CC3)c3ccccc3n2)cc1	esBAF inh 55
CC(=O)c1cc2c(=O)c3cc(C)ccc3oc2nc1C	esBAF inh 60.0
CCCC1Oc2ccccc2C(=O)N(CC(=O)c2ccc3c(c2)OCCO3)C1=O (stereo unspecified)	esBAF inh 60.5
